# Source: PubChem (National Center for Advancing Translational Sciences (NCATS))
# Gal4-VP16 FLuc: VP16 counterscreen qHTS for inhibitors of ROR gamma transcriptional activity. Drosophila S2 Gal4-VP16 UAS-luciferase, luminescence, 20 h. Potency, µM (series often up to 53.6 µM), for inactives: at the highest dose activity, negative = inhibition, usual class: inhibitors. hit rate 3.5% among 310,000. AID 2546, 2010;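 note: Gal4-VP16 expression switched on by copper sulfate through the metallothionein promoter; potency is the fitted concentration of half-maximal effect; % is set by controls: 0 for no effect and ±100 for the full control effect; nearly all actives have a fitted effect of over 50% in size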
# SW480 rereplic: A quantitative high throughput screen for small molecules that induce DNA re-replication in SW480 colon adenocarcinoma cells; SW480 DNA re-replication, Hoechst DNA content imaging, 48 h; Potency, µM (series often up to 46.1 µM), for inactives: at the highest dose re-replication activation, hits mostly activators; hit rate 1.8% among 340,000; AID 624297, 2012; note: potency is the fitted concentration of half-maximal effect; % of control where 0% means no effect; nearly all actives have a fitted effect of over 55% in size
#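 Hoechst fluorescence of nuclei (405 nm excitation, 500-530 nm emission) measured by plate-scanning imager after 48 hr compound exposure at 37 C; re-replication scored as increased number of nuclei with elevated intensity.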
# MCF10A rereplic: A quantitative high throughput screen for small molecules that induce DNA re-replication in MCF 10a normal breast cells. MCF 10A DNA re-replication, Hoechst nuclear intensity, 48 h. Potency, µM (highest dose often 46.1 µM), inactives show top-dose activity, positive = re-replication, most hits filed as activators. hit rate 2.9% among 350,000; note: potency is the fitted concentration of half-maximal effect; % of control where 0% means no effect; nearly all actives have a fitted effect of over 50% in size
# BCR signal inh: qHTS Assay to Find Inhibitors of Chronic Active B-Cell Receptor Signaling. ABC-DLBCL IkBa-CBG/CBR reporter, luminescence ratio, 4 h. Potency, µM (highest dose often 46.1 µM), for the others: top-dose activity change, negative = inhibition, hits mostly inhibitors. hit rate 0.05% among 340,000. AID 493014, 2011; active = well fitted inhibition curve with a large enough effect in the signal ratio, with a control signal flat, not every such curve was filed as active; inconclusive = small, poorly fitted or top-dose-only effect, or effect the other way, or a change in a side signal; the % refers to the signal ratio;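 note: potency is the fitted concentration of half-maximal effect; plate controls were basal doxycycline-induced cells for no effect and cells given 10 µM MG132 for full effect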
#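 Concentration-response series (up to 46 uM) were applied to TMD8 dual-reporter cells for 4 h at 37C with doxycycline. Green/red ratio, after filter-overlap correction, defined %Activity; red signal alone was normalised to basal cells and zero luminescence.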
# Giardia killer: Small Molecules that selectively kill Giardia lamblia: qHTS | Giardia lamblia trophozoite viability | activity change, % at 7.66 µM, hits read low | hit rate 0.15% among 340,000 | AID 540267, 2011; in the data active = activity change below about -80%; inconclusive = between about -30% and that limit;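 note: parasites exposed to compound for two days anaerobically before the ATP read; % is set by controls: 0 for no effect and ±100 for the full control effect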
#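 Anaerobic 48 hrs incubation at 37 deg C of 100 trophozoites/well with test compounds; ATPLite 1-Step luminescence, 15-30 min RT, reports cellular ATP as viability.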
# RORg inh: qHTS for inhibitors of ROR gamma transcriptional activity | Nuclear receptor ROR-gamma (Mus musculus), P51450 | Potency, µM (highest dose often 53.6 µM), without a hit: top-dose activity change, negative = inhibition, most hits filed as inhibitors | AID 2551, 2010 | hit rate 5.4% among 310,000 | Drosophila S2 Gal4-RORgamma UAS-luciferase reporter, 20 h; note: potency is the fitted concentration of half-maximal effect; % is set by controls: 0 for no effect and ±100 for the full control effect; nearly all actives have a fitted effect of over 60% in size
# Target sequence (P51450 whole entry, looked up, the tested form may be a part): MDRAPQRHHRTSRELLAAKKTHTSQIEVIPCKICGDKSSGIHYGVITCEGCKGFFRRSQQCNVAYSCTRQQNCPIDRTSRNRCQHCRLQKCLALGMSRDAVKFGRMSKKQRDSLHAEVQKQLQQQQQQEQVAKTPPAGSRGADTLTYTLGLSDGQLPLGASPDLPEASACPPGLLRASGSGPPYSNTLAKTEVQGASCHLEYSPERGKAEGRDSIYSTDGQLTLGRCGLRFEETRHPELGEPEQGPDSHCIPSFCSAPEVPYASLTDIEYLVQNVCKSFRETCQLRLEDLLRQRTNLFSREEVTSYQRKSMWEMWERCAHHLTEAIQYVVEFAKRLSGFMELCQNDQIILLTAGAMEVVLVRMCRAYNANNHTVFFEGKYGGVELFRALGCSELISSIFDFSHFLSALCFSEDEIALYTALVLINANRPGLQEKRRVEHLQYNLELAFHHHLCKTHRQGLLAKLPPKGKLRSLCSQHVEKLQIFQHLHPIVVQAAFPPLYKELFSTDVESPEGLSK
#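 Luciferase reporter read in Schneider cells carrying Gal4-RORγ (mouse) and UAS-Photinus luciferase; cells given compound 1 h before 700 uM copper sulfate induction, then incubated 20 h at ambient temperature.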
# Active calls of the source: *; u = inconclusive; x = no result shown; [ ] = another dose, or the depositor's remark. The list is not random: actives were taken first. Their share in the collection is about 8.3%. Unless noted, calls come from the whole dose curve; as a rule, active = well fitted curve in the direction sought with a large enough effect; inconclusive = small, poorly fitted or top-dose-only effect, or another doubt; inactive = no such curve, though single readings can be large; an effect the other way counts as inactive or inconclusive.
SMILES,Gal4-VP16 FLuc,SW480 rereplic,MCF10A rereplic,BCR signal inh,Giardia killer,RORg inh
COc1ccc(Br)cc1C1CC(=O)N2CN(C)CSC2=C1C#N (centres undefined),-2%,-16%,-9%,-10%,29,16µM*
CNC(=O)c1[nH]cnc1C(=O)Nc1ccc(Cl)cc1,7.1µM*,-14%,-50%,-9%,8,4µM*
O=S1(=O)N=C(N/N=C/c2ccccn2)c2ccccc21,u,17%,u,u,-3,u
Cc1ccc(NS(=O)(=O)c2ccc(C3CCCCC3)cc2)cc1,u,-4%,23µM*,u,-7,10%
COc1ccc(C2=CC(c3cc(OC)c(OC)c(OC)c3)NC(=S)N2)cc1 (centres undefined),u,18µM*,u,u,-3,13µM*
Cc1c(NC(=S)NC(=O)c2ccc(-c3ccc(Cl)cc3)o2)cccc1C(=O)O,-17%,-15%,u,4%,10,19%
Cc1ccc2nc(-c3ccccc3)cn2c1,2.8µM*,-17%,-4%,u,u,1.6µM*
COc1ccc(-c2nnc(SCc3ccccc3F)o2)cc1OC,-2%,-3%,2%,u,6,28%
CCOc1ccc(Br)cc1CC(=O)O,x,1%,3%,x,1,x
C=CCOc1ccccc1CN1CCC(n2nccc2NC(=O)C2CC2)CC1,x,2%,24%,-2%,-5,x
C(=C\c1ccccc1)/CSc1nnc(-c2ccncc2)n1Cc1ccco1,-6%,3%,2%,1%,7,-1%[10 µM]
Cc1cccc(NC(=O)c2ccc(N3CCOCC3)c([N+](=O)[O-])c2)n1,-1%,-16%,2%,13%,6,33%
CN(C)S(=O)(=O)c1ccc(Cl)c(C(=O)OCC(=O)NC(=O)c2cccn2C)c1,-2%,0%,-1%,u,-5,20%
CC(=O)C1=C(C)NC(SCC(N)=O)=C(C#N)C1c1ccco1 (centres undefined),22%,-11%,-1%,0%,-4,u
CS(=O)(=O)N1CCC(C(=O)Nc2cccc(C(F)(F)F)c2)CC1,-4%,-3%,-4%,-4%,-17,0%
CCc1cc(-c2nc(N)ncc2-c2ccc(Br)cc2)c(O)cc1OC,-21%,7%,18µM*,0%,-9,34%
COc1ccc(-c2nnc(NC(=O)CSc3ccc(C)cc3)s2)cc1OC,0%,-6%,-2%,u,-1,-5%
Cc1c(Cl)cccc1NC(=S)N(Cc1cccs1)C1CCCC1,u,0%,5%,-13%,11,11µM*
COc1ccc(N2CCN(C(=O)COC(=O)CNC(=O)c3ccc(C)cc3)CC2)cc1,x,15%,-4%,1%,5,x
Cc1noc(C)c1-c1ccc2ncnc(NCc3ccc(Br)cc3)c2c1,11µM*,x,x,x,x,11µM*
Cc1ccc(O)c(NC(=S)NC(=O)C(C)C)c1,-1%,-53%,2%,0%,-5,11µM*
CN(C(=O)CSc1ncnc2sc3c(c12)CCC3)C1CCS(=O)(=O)C1 (centres undefined),x,7%,18%,-4%,3,x
Nc1nc(NC(=O)c2ccccc2)nn1-c1ccccc1,4%,-167%,-28%,u,23,-27%
N#Cc1cc2c(=O)n3ccccc3nc2n(Cc2ccco2)c1=NC(=O)c1ccco1,-12%,19%,23µM*,5%,21,3%
O=C(Nc1ccc(S(=O)(=O)N2CCN(c3ccccc3)CC2)cc1)c1cccs1,-11%,2%,-7%,u,8,u
SMILES,Gal4-VP16 FLuc,SW480 rereplic,MCF10A rereplic,BCR signal inh,Giardia killer,RORg inh
COC(=O)NC(c1ccc2c(c1)OCO2)C(C(=O)OC)C(=O)OC (centres undefined),4%,x,x,x,x,28%
COc1cc2c(cc1OC)C1(Nc3c-2c(Cc2ccccc2)nn3-c2ccccc2)C(=O)Nc2ccccc21 (centres undefined),-6%,u,6.5µM*,u,4,27%
O=C(CSc1nc2[nH]ncc2c(=O)n1-c1ccccc1)N1CCCCCC1,-12%,x,x,0%,x,u
O=C(Nc1nc(-c2cccs2)cs1)c1ccc(Cl)s1,u,5%,109%,u,-6,u
CCN(CC)c1ccc(/C=N/NC(=O)c2ccccn2)cc1,-8%,u,u,u,-1,u
CCc1n[n+](CC(=O)c2ccccc2)c(N)s1,2.2µM*,-8%,0%,u,-24,2.8µM*
COc1ccc(-c2nn(-c3ccccc3)cc2/C=N/Nc2ccc3ccccc3n2)cc1OC,5µM*,26µM*,u,-12%,5,1.8µM*
O=C(NCCN1C(=O)CCC1=O)c1ccncc1,-2%,3%,4%,0%,8,5.6µM*
CCc1cc(-c2n[nH]c(=S)n2Cc2ccccc2)cs1,6.3µM*,-1%,3%,18%,3,3.2µM*
Cc1ccc(C)c(N2CCN(C(=O)c3ccc(CS(=O)Cc4ccc(Cl)cc4)o3)CC2)c1 (centres undefined),6%,16µM*,u,u,-8,10%
O=C(CCS(=O)(=O)c1ccc(Br)s1)Nc1ccccc1Br,-3%,-13%,0%,6%,4,20%
CNC(=O)CCc1nc(-c2ccc(C(C)(C)C)cc2)no1,7.1µM*,0%,-13%,-13%,-1,0.32µM*
O=C(c1cnn(C(=O)c2cccc(S(=O)(=O)N3CCOCC3)c2)c1)c1ccccc1O,25%,-3%,-1%,-2%,-8,6%
COc1ccc(-c2cc(C(F)(F)F)nc(S(C)(=O)=O)n2)cc1,8.9µM*,11%,u,u,-8,13µM*
Cn1c2ccccc2c(=O)c2cc(C#Cc3ccsc3)ccc21,18%,-6%,u,8%,-14,14%
CC1CCCC(NC(=S)Nc2ccc(SC(F)F)cc2)C1C (centres undefined),5µM*,u,u,u,-7,0.5µM*
CC(C)CN1CN(Cc2ccccc2)CNC1=S,5.6µM*,-2%,-6%,7%,-24,4µM*
O=C(O)c1cc(-c2ccc(Br)s2)nc2ccccc12,-7%,u,6%,2%,5,-2%
CCN(CC)CCCNc1oc(/C=C/c2ccccc2)nc1C#N,-2%,21µM*,u,4%,-13,-16%
O=c1[nH]c(C2CCCCC2)nc2ccccc12,2%,-3%,1%,2%,15,20%
CCOc1ccc(N2C(=O)S/C(=C\c3ccc(O)c(OCC)c3)C2=O)cc1,-10%,u,16µM*,u,-9,9%
